{"source": "PubChem BioAssay AID652257", "about": "(The Scripps Research Institute Molecular Screening Center, 2013)", "note": "Hit rate of the full screen: of about 370,000 compounds, about 4,800 (1.3%) were called active. The full list was thinned out, with actives kept by preference. Unmarked numbers belong to inactive results.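 How the source made its calls: active means inhibition above about 21% made by adding two undisclosed values (limit read from the data); inactive means the rest.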"}
{"target": "Protein arginine N-methyltransferase 1 (Homo sapiens) (UniProt Q99873)", "sequence (Q99873 whole entry, looked up)": "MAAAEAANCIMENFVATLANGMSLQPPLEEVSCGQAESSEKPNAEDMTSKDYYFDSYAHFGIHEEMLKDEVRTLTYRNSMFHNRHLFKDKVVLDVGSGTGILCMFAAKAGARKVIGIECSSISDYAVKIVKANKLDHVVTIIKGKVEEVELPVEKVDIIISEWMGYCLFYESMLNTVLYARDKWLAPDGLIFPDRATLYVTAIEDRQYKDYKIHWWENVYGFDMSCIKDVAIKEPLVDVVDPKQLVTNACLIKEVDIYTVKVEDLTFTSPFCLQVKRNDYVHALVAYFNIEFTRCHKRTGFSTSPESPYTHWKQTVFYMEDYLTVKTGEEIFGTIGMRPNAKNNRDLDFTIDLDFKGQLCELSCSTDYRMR", "test": "PRMT1 methyltransferase inhibitors, primary screen, biochemical, fluorescence polarization (AID 652257)", "details": "recombinant PRMT1, activity-based probe fluorescence polarization; at 2.79 µM; stronger effect = higher value"}
{"smiles": "O=C(NCc1ccccc1)[C@@H]1CCCN1C(=O)[C@H]1CCCN1C(=O)c1cccc(Cl)c1", "inhibition": "-3.52%"}
{"smiles": "O=C(Cc1ccc(-c2ccccc2)cc1)NC(c1ccccc1)c1ccccc1", "inhibition": "44.1% (active)"}
{"smiles": "Cc1ccc(NC(=O)Cc2cccc(F)c2)c(S(=O)(=O)N2CCOCC2)c1", "inhibition": "0.91%"}
{"smiles": "Cc1ccc(NC2(C#N)C(=O)Nc3ccccc32)cc1", "note": "(stereo not drawn)", "inhibition": "-2.14%"}
{"smiles": "Cc1cc(C(=O)NN=C/C=C/c2ccco2)n[nH]1", "inhibition": "39.4% (active)"}
{"smiles": "CC1CN(Cc2ccco2)C(=S)N(c2ccccc2)C1=O", "note": "(stereo not drawn)", "inhibition": "6.21%"}
{"smiles": "O=C(C1=C(O)C(=O)N(c2ncccn2)C1c1cccs1)c1ccco1", "note": "(stereo not drawn)", "inhibition": "-1.95%"}
{"smiles": "FC(F)(F)c1cccc(NC(=S)OC2CCC23CCC(c2ccccc2)CC3)c1", "note": "(stereo not drawn)", "inhibition": "-5.1%"}
{"smiles": "CCOC(=O)[C@]12CCCCC/C=C\\1N(Cc1ccc(OC)cc1)C(=O)[C@H]2CC(=O)N1CCOCC1", "inhibition": "0.54%"}
{"smiles": "COc1ccccc1C(C)NC(=O)Cc1ccsc1", "note": "(stereo not drawn)", "inhibition": "-0.88%"}
{"smiles": "COc1cccc(NC(=O)CSc2nccn(-c3ccc4c(c3)OCCO4)c2=O)c1", "inhibition": "29.1% (active)"}
{"smiles": "CCCN(CCC)S(=O)(=O)c1cc2c(cc1Br)CCN2C(=O)CC", "inhibition": "-3.61%"}
{"smiles": "O=C(Cc1ccccc1)NCC1OCCc2ccccc21", "note": "(stereo not drawn)", "inhibition": "0%"}
{"smiles": "Cc1cc(NC(=O)c2ccccc2C)no1", "inhibition": "-1.67%"}
{"smiles": "O=C(NC1CCCCN(Cc2cccc(C(F)(F)F)c2)C1=O)c1ccccc1I", "note": "(stereo not drawn)", "inhibition": "-1.71%"}
{"smiles": "O=C(Nc1cccc(S(=O)(=O)N2CCOCC2)c1)C12CC3CC(CC(C3)C1)C2", "inhibition": "2.62%"}
{"smiles": "COc1cccc(N(C)C(=O)[C@@H](C)[C@@H](O)c2ccc3ccccc3c2)c1", "inhibition": "-1.81%"}
{"smiles": "CCOC(=O)N1CCN(C(=O)CSc2nnc(-c3c[nH]c4ccccc34)n2CCOC)CC1", "inhibition": "-1.98%"}
{"smiles": "O=C(COC(=O)COc1cc(Cl)c(Cl)cc1Cl)NC1CC1", "inhibition": "0.44%"}
{"smiles": "O=c1ccc2c(-c3ccccc3S(=O)(=O)O)c3ccc(O)c(O)c3oc-2c1O", "inhibition": "66.9% (active)"}
{"smiles": "CCCCNC(=O)C[C@H]1C[C@@]2(C(=O)OC)C(=C[C@H](COCc3ccccc3)O[C@@H]2C)N(Cc2ccc(Cl)cc2Cl)C1=O", "inhibition": "-3.14%"}
{"smiles": "CN(C(=O)CN1CCN(c2cc(-c3ccc(OCc4ccccc4)cc3)ncn2)CC1)c1ccccc1", "inhibition": "-1.91%"}
{"smiles": "CSCCNC(=O)c1ccc2nc(Cc3ccccc3F)oc2c1", "inhibition": "3.93%"}
{"smiles": "COc1ccc(Cn2ccc3ccc(-c4ccc5ccn(Cc6ccccc6C)c5c4)cc32)cc1", "inhibition": "5.02%"}
{"smiles": "CCOC(=O)c1ccc(N2C(=O)CC(N3CCN(C(=O)c4ccccc4)CC3)C2=O)cc1", "note": "(stereo not drawn)", "inhibition": "-1.22%"}
{"smiles": "Cc1cc(/C=N/Nc2ccc([N+](=O)[O-])cn2)c(C)n1-c1cccc(C(=O)O)c1", "inhibition": "23.6% (active)"}
{"smiles": "CC1CCCCC1NC(=O)COC(=O)Cc1ccc(Br)cc1", "note": "(stereo not drawn)", "inhibition": "-4.22%"}
{"smiles": "Cc1cc(NS(=O)(=O)c2ccc(NC(=O)CSc3nnc(SCc4ccc(F)cc4)s3)cc2)nc(C)n1", "inhibition": "1.42%"}
{"smiles": "CCOC(=O)C1CCN(C(=O)C(C)(C)NC(=O)Nc2ccccc2Cl)CC1", "inhibition": "-1.31%"}
{"smiles": "O=C(NCc1ccc(F)cc1F)[C@@H]1CCCN1C(=O)[C@@H]1CCCN1C(=O)c1cccc(Cl)c1", "inhibition": "-3.37%"}
{"smiles": "COc1ccc(S(=O)(=O)N2CCCCC2)cc1NC(=O)COc1ccccc1", "inhibition": "2%"}
{"smiles": "Cc1ccc(CN(C)C[C@@H]2OCc3cnnn3CCCC(=O)N([C@@H](C)CO)C[C@H]2C)cc1", "inhibition": "-5.16%"}
{"smiles": "C=CCN1C(=O)[C@@H](CC(=O)N2CCN(C(=O)OCC)CC2)[C@]2(C(=O)OCC)CCCCC/C=C/12", "inhibition": "2.76%"}
{"smiles": "COC[C@@H]1CCCN1c1ccc2c(c1)O[C@H](C)CCN(C1CC1)S2(=O)=O", "inhibition": "-6.48%"}
{"smiles": "Cc1cccc(NC(=O)CSc2nc3c(c(=O)[nH]2)CCCC3)c1C", "inhibition": "-0.58%"}
{"smiles": "O=S(=O)(c1ccc2c(c1)OCCCO2)N1CCN(S(=O)(=O)c2c(F)cccc2F)CC1", "inhibition": "-4.09%"}
{"smiles": "CN(C)[C@H]1CCN(c2cccc3c2S(=O)(=O)N2CC[C@H](C2)O3)C1", "inhibition": "0.28%"}
{"smiles": "Cc1ccccc1CN1C[C@@H]2C[C@@H](c3cn(C)nc3-c3ccccc3)N3CCC[C@@]23C1=O", "inhibition": "67.8% (active)"}
{"smiles": "CCOCc1c(C(=O)N2CCN(Cc3ccc(Br)s3)CC2)oc2ccccc12", "inhibition": "-1.1%"}
{"smiles": "CCOC(=O)Cc1csc(NC(=O)CSc2nc(C)cc(=O)[nH]2)n1", "inhibition": "63.7% (active)"}
{"smiles": "COC(C[C@@H](O)[C@H](C)[C@H](O)COCc1ccccc1)OC", "inhibition": "-0.18%"}
{"smiles": "COCC1CCN(C(=O)c2ccc3oc(Cc4ccccc4)nc3c2)C1", "note": "(stereo not drawn)", "inhibition": "-0.25%"}
{"smiles": "CCCCCN1CCCCC(NC(=O)C(C)CCC)C1=O", "note": "(stereo not drawn)", "inhibition": "3.28%"}
{"smiles": "COC(=O)[C@]12C[C@H](CC(=O)N3CCOCC3)C(=O)N(Cc3ccc(Cl)cc3Cl)C1=C[C@H](COCc1ccccc1)O[C@@H]2C", "inhibition": "2.19%"}
{"smiles": "O=C(c1ccccc1)c1ccc(-c2ccccc2C(=O)NC2CCCCN(Cc3ccc(Cl)cc3)C2=O)cc1", "note": "(stereo not drawn)", "inhibition": "-3.72%"}
{"smiles": "COC(=O)[C@H](C(C)C)N(CCCc1cn(Cc2ccccc2)nn1)S(=O)(=O)c1ccc(F)cc1Br", "inhibition": "1.25%"}
{"smiles": "CN1[C@H](Cc2ccccc2)COc2cccc(N3CCSCC3)c2S1(=O)=O", "inhibition": "6.45%"}
{"smiles": "COc1ccc(-n2c(COc3ccccc3)nnc2SCC(=O)Nc2ccc3c(c2)OCO3)cc1", "inhibition": "0.3%"}
{"smiles": "CCCC(C(=O)NCc1ccco1)N(C(=O)CNS(=O)(=O)c1ccccc1)C1CCCC1", "note": "(stereo not drawn)", "inhibition": "-1.78%"}
{"smiles": "COc1ccc(CCN2C(=O)CC(N3CCC(C(N)=O)CC3)C2=O)cc1OC", "note": "(stereo not drawn)", "inhibition": "39.3% (active)"}
{"smiles": "O=C(NN1C(=O)C2C3C=CC(O3)C2C1=O)c1ccccc1", "note": "(stereo not drawn)", "inhibition": "-3.32%"}
{"smiles": "CCOC(=O)[C@]12CCCC=C1N(CCCOC)C(=O)[C@@H]2CC(=O)N1CCOCC1", "inhibition": "-11.2%"}
{"smiles": "Cc1c(C(C)CCCO)oc(=O)c2c1Oc1c(C)c(C(C)C[C@@H](C)O)oc(=O)c1C2", "note": "(stereo partly drawn)", "inhibition": "1.8%"}
{"smiles": "Cc1ccccc1-c1nc(CS(=O)(=O)CC(=O)NC(C)c2ccccc2)c(C)o1", "note": "(stereo not drawn)", "inhibition": "-4.8%"}
{"smiles": "O=C1CCC/C(=N\\NC(=O)NC2CCCCC2)C1", "inhibition": "0.8%"}
{"smiles": "C[C@H](C(=O)N(C)c1ccccc1)[C@@H](O)c1ccc(Cl)cc1", "inhibition": "-4.72%"}
{"smiles": "Cc1nc2sc(C(c3ccco3)N3CCOCC3)c(O)n2n1", "note": "(stereo not drawn)", "inhibition": "49.8% (active)"}
{"smiles": "COc1ccccc1NC(=O)/C=C/C(N)=O", "inhibition": "62.4% (active)"}
{"smiles": "CC(=O)N(O)CCCCCNC(=O)CCC(=O)N(O)CCCCCNC(=O)CCC(=O)N(O)CCCCCNC(=O)CCC(=O)O", "inhibition": "-4.14%"}
{"smiles": "Cn1c(SCC(=O)N2CCCc3ccccc32)nc2ccccc2c1=O", "inhibition": "0.04%"}
{"smiles": "Clc1ccc(C(Cn2ccnc2)OCc2ccsc2Cl)c(Cl)c1", "note": "(stereo not drawn)", "inhibition": "1.55%"}
{"smiles": "Cc1ccc(-n2c(C)cc(/C=C(\\C#N)C(=O)NCC3CCCO3)c2C)cc1", "note": "(stereo not drawn)", "inhibition": "-0.82%"}
{"smiles": "NC(=O)c1ccc(NC(=O)COC(=O)c2c3c(nc4ccccc24)/C(=C\\c2ccc4c(c2)OCO4)CCC3)cc1", "inhibition": "141% (active)"}
{"smiles": "O=C(CN1C(=O)S/C(=C\\c2ccccc2F)C1=O)NCCCn1ccnc1", "inhibition": "29.4% (active)"}
{"smiles": "Cc1nnc(SCC2=C(C(=O)O)N3C(=O)C(NC(=O)Cn4nc(C)c(Cl)c4C)C3SC2)s1", "note": "(stereo not drawn)", "inhibition": "34.1% (active)"}
{"smiles": "CC1(C(=O)NCc2ccc3c(c2)OCO3)CCN1C(=O)Cc1cccc2ccccc12", "note": "(stereo not drawn)", "inhibition": "24.5% (active)"}
{"smiles": "O=C(NCCCn1ccnc1)/C(=C\\c1ccccc1F)NC(=O)c1ccccc1", "inhibition": "-3.1%"}
{"smiles": "CCn1c(C(O)c2cc(OC)ccc2OC)nc2ccccc21", "note": "(stereo not drawn)", "inhibition": "-3.51%"}
{"smiles": "O=C(NC1CCCCC1)C(c1cc2ccccc2o1)n1c(=O)c(-c2ccco2)nc2ccccc21", "note": "(stereo not drawn)", "inhibition": "10.9%"}
{"smiles": "Cc1cccnc1NC(=O)Cn1c(=O)oc2ccccc21", "inhibition": "5.97%"}
{"smiles": "Cc1ccc(-n2c(COc3ccccc3)nnc2SCC(=O)Nc2ccc3c(c2)OCCO3)cc1", "inhibition": "1.77%"}
{"smiles": "O=C(NCc1ccco1)/C(=C/c1ccco1)NC(=O)c1ccccc1", "inhibition": "7.1%"}
{"smiles": "CCOC(=O)c1cc2n(c1N)-c1ccccc1C2=O", "inhibition": "29.4% (active)"}
{"smiles": "Cc1ccc2c(NC(=O)C3CC3)cccc2n1", "inhibition": "-1.46%"}
{"smiles": "CCCn1c(C(O)c2cc(OC)ccc2OC)nc2ccccc21", "note": "(stereo not drawn)", "inhibition": "23.1% (active)"}
{"smiles": "COc1ccc(CCNCc2c(-c3ccccc3)n(C)c3ccccc23)cc1", "inhibition": "2.67%"}
{"smiles": "Cc1cccc(NC(=O)CSc2nnc(CCNC(=O)OC(C)(C)C)o2)c1C", "inhibition": "-1.24%"}
{"smiles": "Cc1nc2ccc(C(=O)N3CCN(C(=O)C(C)(C)C)CC3)cc2n1C1CCCC1", "inhibition": "-5.06%"}
{"smiles": "CCOc1cccc(/C=N/N2C(=O)CSC2=S)c1O", "inhibition": "63.6% (active)"}
{"smiles": "COc1ccc(C(=O)OCCN2CCN(C3CN(Cc4cn(Cc5ccccc5F)nn4)S(=O)(=O)C3)CC2)cc1OC", "note": "(stereo not drawn)", "inhibition": "-2.53%"}
{"smiles": "CCn1c(C)c(C)c2cc(C(=O)N3CCN(c4cccc(C)c4C)CC3)ccc21", "inhibition": "2.44%"}
{"smiles": "CC(=O)NC1C(Oc2ccc(C=O)cc2)OC(COC(C)=O)C(OC(C)=O)C1OC(C)=O", "note": "(stereo not drawn)", "inhibition": "-2.72%"}
{"smiles": "O=C(C(=O)N1CCN(c2ccccc2)CC1)c1ccc2c(c1)OCO2", "inhibition": "0.48%"}
{"smiles": "CCOC(=O)c1cc2c(ccn2C)n1CC(=O)N1CCC(C)CC1", "inhibition": "1.01%"}
{"smiles": "CCC(c1nnnn1Cc1ccco1)N(Cc1cc2cc(OC)ccc2[nH]c1=O)C1CCCCC1", "note": "(stereo not drawn)", "inhibition": "35.9% (active)"}
{"smiles": "O=C(Nc1cccc(F)c1)c1coc(=O)c(Br)c1", "inhibition": "5.43%"}
{"smiles": "Cc1ccc(SC(C)C(=O)NCc2ccc(F)cc2)cc1", "note": "(stereo not drawn)", "inhibition": "-5.15%"}
{"smiles": "CC1Cc2ccccc2N1CC(=O)Nc1ccc(S(N)(=O)=O)cc1", "note": "(stereo not drawn)", "inhibition": "-0.96%"}
